The panel holds about 79,000 compounds, 15% with a hit somewhere; the sample as a whole holds those more often. No stated cut-off is given here; in the data, active means growth inhibition above about 70%; inactive means the rest.
Assays:
[1] = NCI Yeast Anticancer Drug Screen. Data for the rad50 strain (AID 155);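 further: 0% = growth of vehicle-only cultures of the same strain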; details: S. cerevisiae rad50 strain growth inhibition; at 50.0 µM; stronger effect = higher value
Procedure, shortened: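 Compounds were tested on a yeast strain with an engineered DNA damage repair alteration; the reported value is growth inhibition normalised to vehicle treatment.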

[2] = NCI Yeast Anticancer Drug Screen. Data for the mec2-1 strain (AID 157); details: S. cerevisiae mec2-1 strain, at 50.0 µM, stronger effect = higher value
Procedure, shortened: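 Vehicle-treated cultures served as reference for growth inhibition of compound-exposed mec2-1 yeast.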

[3] = NCI Yeast Anticancer Drug Screen. Data for the sgs1 mgt1 strain (AID 161);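 further: 0% = growth of cultures given vehicle only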; details: S. cerevisiae sgs1 mgt1 strain, at 50.0 µM, stronger effect = higher value
Procedure, shortened: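 Mutant yeast exposed to compound; growth scored against vehicle-only wells.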

[4] = NCI Yeast Anticancer Drug Screen. Data for the cln2 rad14 strain (AID 165);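 further: 0% = growth equal to vehicle treated cultures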; details: S. cerevisiae cln2 rad14 strain, at 50.0 µM, stronger effect = higher value
Procedure, shortened: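 Each compound was tested on cln2 rad14 yeast. Inhibition of growth was calculated against vehicle-exposed controls.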

[5] = NCI Yeast Anticancer Drug Screen. Data for the bub3 strain (AID 167); details: S. cerevisiae bub3 mutant strain, at 50.0 µM, stronger effect = higher value
Procedure, shortened: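 Growth of a checkpoint-deficient yeast mutant is measured after compound exposure. Values represent inhibition relative to vehicle.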

[6] = NCI Yeast Anticancer Drug Screen. Data for the mlh1 rad18 strain (AID 175); details: S. cerevisiae mlh1 rad18 strain growth inhibition; at 50.0 µM; stronger effect = higher value
Procedure, shortened: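 Vehicle-treated cultures served as the reference for growth inhibition in a yeast strain carrying DNA damage repair alterations exposed to each compound.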

Measured: growth inhibition

C=C1C(=O)OC2/C=C(\C)CC(O)/C=C(/CO)CC(OC(=O)/C(C)=C/C)C12 (stereo unspecified)
inactive: [1] -4.5% | [2] -33.6% | [3] -6.55% | [4] -1.9% | [5] -1.65% | [6] -58.5%

O=C(Nc1ccc([N+](=O)[O-])cc1)Nc1nccnn1
inactive: [1] 5.15% | [2] -13.1% | [3] 10.6% | [4] -39.9% | [5] 8.4% | [6] -0.8%

CCOC(CCNCC(OCC)OCC)OCC
inactive: [1] -46.5% | [2] -56.2% | [3] -29.4% | [4] -11.1% | [5] -4.8% | [6] -22.4%

OCCSC1CCCCC1
inactive: [1] 12.1% | [2] 6.35% | [3] -1.55% | [4] 0.1% | [5] -16.1% | [6] 1.5%

O=C(Nc1ccc(Cl)cc1)P(=O)(O)c1ccccc1
inactive: [1] -11.8% | [2] -0.95% | [3] -23.1% | [4] -26.8% | [5] -16.8% | [6] 18.1%

CCSC(C(O)C(O)C(O)C(O)CO)n1cnc2c(SC)ncnc21 (stereo unspecified)
inactive: [1] 20.1% | [2] -15.3% | [3] 1.05% | [4] -26% | [5] -4.95% | [6] -3.85%

Cc1cc2c(cc1Cl)S(=O)(=O)OC(c1ccc([N+](=O)[O-])cc1)=N2
inactive: [1] -3.25% | [2] -4.3% | [3] -0.1% | [4] 0.45% | [5] 19.1% | [6] -10.3%

Oc1c(C(O)N2CCOCC2)cc(C(O)N2CCOCC2)c(O)c1O (stereo unspecified) (tested in a mixture with another compound)
inactive: [1] -3.3% | [2] -11.1% | [3] -17% | [4] -16.2% | [5] -3.15% | [6] 9.75%

COC(=O)CNN
inactive: [1] -6.05% | [2] -19.4% | [3] -14.8% | [4] -25.1% | [5] -7.25% | [6] 7.9%

COc1ccc(C(=O)C(CN(C)C)CN(C)C)cc1OC
inactive: [1] 30.6% | [2] 9.55% | [3] -14.1% | [4] -5.9% | [5] -11.7% | [6] -18.4%

Cn1c2cc3ccccc3cc2nc2cc3c(cc21)c(Cl)c(=O)c1ccccc13
inactive: [1] 10% | [2] -3% | [3] 12.8% | [4] 5.85% | [5] -4.45% | [6] -2.35%

Cc1ccc(S(=O)(=O)OCC2C(c3ccccc3)CCC(c3ccccc3)C2COS(=O)(=O)c2ccc(C)cc2)cc1 (stereo unspecified)
inactive: [1] -5.6% | [2] -5.4% | [3] -16.1% | [4] -28.6% | [5] 4.25% | [6] 4.45%

Cc1cc2nc(N3CCOCC3)n(C3OC(CO)C(O)C3O)c2cc1C (stereo unspecified)
inactive: [1] -6.6% | [2] 5.75% | [3] 23.2% | [4] 1.55% | [5] -8.95% | [6] 3.95%

COc1ccc2c(O)c(Oc3ccc(Cl)cc3)c(=O)oc2c1
inactive: [1] -4.2% | [2] -1.1% | [3] -1.45% | [4] 2.6% | [5] 7.95% | [6] 22.4%

Nc1ccc(O)c(N)c1
inactive: [1] 35.1% | [2] 23.5% | [3] 26.6% | [4] 13.9% | [5] -8% | [6] 31.4%

O=C(CCCCc1ccccc1)NO
inactive: [1] 25.4% | [2] 18.8% | [3] 14.4% | [4] 15.8% | [5] -5.5% | [6] 33.5%

CCC(C#N)N(Cc1cccc(CN(C(C)=O)C(C#N)CC)c1)C(C)=O (stereo unspecified)
inactive: [1] -5.9% | [2] -11.7% | [3] -4.15% | [4] -29.9% | [5] -25.7% | [6] -43.9%

COC(=O)C1C(=O)C2CCC1C(=O)C2C(=O)OC (stereo unspecified)
inactive: [1] 1.95% | [2] -2.8% | [3] 16.4% | [4] 4.1% | [5] 9.75% | [6] 22.7%

CC(=O)Nc1ccc(S(=O)(=O)Nc2ccc([N+](=O)[O-])cc2)cc1
inactive: [1] -37.4% | [2] -40% | [3] -22.8% | [4] -8.65% | [5] -31.9% | [6] -36%

CN(c1ccccc1)c1nc(Cl)c(Cl)c(Cl)n1
inactive: [1] -0.2% | [2] -11.5% | [3] 6.55% | [4] -39.9% | [5] 2.45% | [6] -3.5%

CCCNC(=S)N/N=C\C(C)=N\Nc1ccc(Cl)cc1
inactive: [1] 31.4% | [2] 16.2% | [3] 3.15% | [4] 36% | [5] 7.5% | [6] 17.2%

From PubChem BioAssay (NCI)
